Most compounds without a hit are left out; they make up all but 19% or so of the library.
uPA generation – qHTS for Inhibitors of Cell Surface uPA Generation. Potency, µM (series often up to 38.3 µM), for the others: at the top dose activity change, negative = inhibition, actives largely listed as inhibitors. AID 540303, 2011. cell surface uPA generation assay, qHTS. 330,000 tested, 0.31% active; active = well fitted inhibition curve with a large enough effect; inconclusive = small, poorly fitted or top-dose-only effect; inactive = no such curve, though single readings can be large or run the other way; tested in mouse RAW 264.7 cells; note: potency is the fitted concentration of half-maximal effect; nearly all actives have a fitted effect of over 55% in size
IL-1B inflam inh – qHTS for Inhibitors of Inflammasome Signaling: IL-1-beta AlphaLISA Primary Screen. 360,000 tested, 4.7% active. AID 743279, 2014. THP-1 LPS/ATP IL-1B secretion, AlphaLISA, 16 h; hits give low values. activity change, % at 57.5 µM; in the data active = activity change below about -50%; inconclusive = mostly about -30% to -49%
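Secreted IL-1B measured by AlphaLISA bead assay after 16 h compound exposure of THP-1 cells; compounds (final up to 57.5 uM) added 1 h before LPS (250 ng/mL) and ATP (1.25 mM) stimulation; lower signal means less secretion.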
DT40 TDP1 no CPT – qHTS for Inhibitors of human tyrosyl-DNA phosphodiesterase 1 (TDP1): qHTS in cells in absence of CPT; Potency, µM (doses to about 46.2 µM), for inactives: at the top dose activity change, negative = growth inhibition, usual class: inhibitors; 420,000 tested, 15% active; DT40 Tdp1-/- hTDP1 cells, no CPT, ATP luminescence, 48 h; note: potency is the fitted concentration of half-maximal effect; nearly all actives have a fitted effect of over 55% in size
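Seeded 400 DT40-hTDP1 cells/well (vehicle DMSO, no 20 nM CPT); pinned compounds; ≥48 hr at 37 °C; CellTiter-Glo luminescence as viability measure.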
DT40 TDP1 CPT – qHTS for Inhibitors of human tyrosyl-DNA phosphodiesterase 1 (TDP1): qHTS in cells in presence of CPT; chicken DT40 Tdp1-/-;hTDP1 cells + 20 nM CPT, ATP luminescence, 48 h; Potency, µM (titrated, usually from 46.2 µM), for inactives: at the top dose activity change, negative = growth inhibition, most hits filed as inhibitors; 420,000 tested, 12% active; AID 686979, 2013; note: potency is the fitted concentration of half-maximal effect; nearly all actives have a fitted effect of over 55% in size
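Chicken DT40 Tdp1-/- cells stably complemented with human TDP1 were seeded at 400 cells/well in medium containing 20 nM camptothecin, exposed to pin-transferred compounds, and grown at 37 °C for at least 48 hr. Viability was read as ATP luminescence.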
HT1080 IDH1KD tx – qHTS for induction of synthetic lethality in tumor cells producing 2HG: qHTS for the HT-1080-IDH1KD cell line; HT-1080 IDH1 knockdown viability, ATP luminescence, 48 h; Potency, µM (titrated, usually from 46.1 µM), inactives show at the top dose activity, negative = toxicity, most hits filed as cytotoxic; 360,000 tested, 2% active; AID 686971, 2013;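 note: potency is the fitted concentration of half-maximal effect; 0% = DMSO wells and -100% = cell-free medium wells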
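% activity derives from luminescence (CellTiter-Glo), normalised to DMSO and no-cell wells. HT-1080-IDH1KD cells, 750/well, had 48 h compound exposure at 37 °C.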
HT1080-NT tox – qHTS for induction of synthetic lethality in tumor cells producing 2HG: qHTS for the HT-1080-NT fibrosarcoma cell line | HT-1080-NT fibrosarcoma viability, CellTiter-Glo ATP luminescence, 48 h | Potency, µM (series often up to 46.1 µM), for the others: at the highest dose activity, negative = less viability, usual class: cytotoxic | 360,000 tested, 1.6% active;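 note: NT is the 2HG producing partner of a matched IDH1 knockdown line; potency is the fitted concentration of half-maximal effect; 0% = DMSO-treated cells and -100% = media-only wells without cells; nearly all actives have a fitted effect of over 55% in size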
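Toxicity toward the 2HG-producing NT line was scored as %Activity, normalised to DMSO and no-cell wells, from CellTiter-Glo luminescence after 48 hours' treatment.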
An asterisk follows results filed as active; ? = inconclusive; · = no result given; [ ] = another dose, or the depositor's remark. Unless noted, calls come from the whole dose curve; as a rule, active = well fitted curve in the direction sought with a large enough effect; inconclusive = small, poorly fitted or top-dose-only effect, or another doubt; inactive = no such curve, though single readings can be large; an effect the other way counts as inactive or inconclusive. Unless noted, % is set by controls: 0 for no effect and ±100 for the full control effect.

SMILES | uPA generation | IL-1B inflam inh | DT40 TDP1 no CPT | DT40 TDP1 CPT | HT1080 IDH1KD tx | HT1080-NT tox
Cc1ccc(C)c(N2CCN(C(=O)CN(C)S(=O)(=O)c3ccc4c(c3)CCC(=O)N4)CC2)c1 | 5% | -8 | 16µM* | ? | -6% | 0%
O=C(O)C1CC[C@@](C(=O)O)(c2ccccc2)c2ccccc21 (stereo partly drawn) | · | · | 11%[9.04 µM] | 11%[9.04 µM] | · | ·
COc1ccc(-c2noc(CCC(=O)N3CCN(c4ccccc4F)CC3)n2)cc1 | 4% | ? | -16% | -16% | 6% | -1%
Cc1ccc(-c2ccc(/C=C/C(=O)c3ccccc3)o2)cc1 | 0% | -79* | 23µM* | ? | 2% | -5%
CN(C)C(=O)c1cccc(-c2cnc3c(NC=O)cc(-c4cc(F)c(F)c(F)c4)cn23)c1 | · | -2 | ? | ? | 6% | -1%
O=C1NC[C@H](CCCCN2C[C@H](Cc3ccc(O)cc3)N(CCc3ccccc3)C(=O)C2=O)N(CC2CCCCC2)C1=O | · | -2 | -4% | 30% | 15µM* | 18%
CCC(C(=O)NCCCN1CCN(C)CC1)n1nc(C)n2c(cc3occc32)c1=O (stereo not drawn) | 1% | 5 | 34% | -12% | 17% | 6%
CCCCN1CN(Cc2ccccc2)CNC1=S | -4% | 22 | ? | 18µM* | -2% | -5%
C/C(CCc1ccc2c(c1)OCO2)=N\NC(=O)c1ccccc1Br | -1% | -2 | -14% | 18% | 5% | 21%
Cc1cc(C)cc(N2C(=O)CC(c3ccc(C(F)(F)F)cc3)C3=C2COC3=O)c1 (stereo not drawn) | · | · | 3% | 5% | · | ·
CCc1nc(CN2CCN(c3cc(C(F)(F)F)ccn3)CC2)c(C)[nH]1 | -17% | 0 | 16µM* | 23µM* | -2% | -14%
CC(C)(C)NC(=O)C1C(c2ccccc2)=Nc2ccccc2N1C(=O)c1ccc(C(F)(F)F)cc1 (stereo not drawn) | · | 20 | 16µM* | ? | 23% | 4%
CC1CCN(C(=O)CN2c3ccc(C(C)C)cc3-c3ccccc3S2(=O)=O)CC1 | · | · | 23µM* | 15µM* | · | ·
COc1ccc(OC)c(C(=O)CSc2ncc3c(n2)-c2ccccc2N(Cc2ccccc2C)S3(=O)=O)c1 | · | · | ? | 18µM* | · | ·
O=C(NC1CCCCC1)c1cccc(NC(=O)c2ccccc2Cl)c1 | · | 1 | ? | ? | -10% | -10%
COc1ccc(Cn2c(SCC(=O)N3CCN(c4ccc(F)cc4)CC3)nc3ccccc32)cc1 | · | · | 21µM* | 21µM* | · | ·
CCOC(=O)c1c(NC(=O)c2ccc(S(=O)(=O)N(CC(C)C)CC(C)C)cc2)sc2c1CCN(C(=O)OCC)C2 | · | · | 0.0073µM* | -34% | · | ·
COc1cccc(Nc2ncc3nc(-c4ccc(Cl)cc4)c(=O)n(C4CC4)c3n2)c1 | · | · | -1% | -19% | · | ·
Oc1ccc(Cl)cc1CNCc1cccc2ccccc12 | -9% | -21 | ? | ? | 5% | 0%
CCOc1ccccc1C(=O)OCC(=O)Nc1nnc(-c2ccccc2)o1 | -1% | 15 | 16µM* | ? | -14% | -3%
O=C(NCc1ccccc1)c1ccc2c(c1)sc1nc(-c3ccc(F)cc3)cn12 | · | · | -17% | -12% | · | ·
O=C1NC[C@H](CCCCN2CCN(Cc3ccccc3)C(=O)C2=O)N(Cc2ccccc2)C1=O | · | 20 | -13% | 2% | 12% | 21%
Cc1ccc(NC(=O)N2CCc3cc(S(=O)(=O)N4CCC(C)CC4)ccc32)cc1C | · | · | -23% | 6% | · | ·
Nc1ccc2c(c1)C=C/C2=C\c1ccccc1 | · | · | ? | 3% | · | ·
CCOc1ccc2[nH]c(=O)c(CN(Cc3cccs3)Cc3nnnn3C(C)(C)CC)cc2c1 | -2% | ? | 16µM* | 16µM* | -7% | 0%
SMILES | uPA generation | IL-1B inflam inh | DT40 TDP1 no CPT | DT40 TDP1 CPT | HT1080 IDH1KD tx | HT1080-NT tox
NC(=O)c1ccc(N2CCN(S(=O)(=O)c3cccs3)CC2)c([N+](=O)[O-])c1 | ? | -5 | 3.7µM* | 8.2µM* | -12% | -5%
CCCCCc1c(C)nc(Nc2ccc(F)cc2)[nH]c1=O | 0% | -3 | 16µM* | ? | ? | ?
CC1CCN(S(=O)(=O)c2ccc3nc(Nc4cccc(C(F)(F)F)c4)ccc3c2)CC1 | · | · | ? | 18µM* | · | ·
COc1ccc(/C=C/C=N/NC(=O)COc2ccc(OC)cc2)cc1 | -6% | -21 | -12% | 1% | -9% | -6%
Cc1noc(Cn2c(=O)c3ccccc3n(CC(=O)Nc3ccccc3C(F)(F)F)c2=O)n1 | · | · | -21% | 17% | · | ·
COc1ccc(S(=O)(=O)N(C)C)cc1NCC(=O)Nc1ccc(Br)cc1F | -3% | ? | 29µM* | 13µM* | -14% | -5%
COc1ccc(-c2csc(NCCc3nc4cc(Cl)c(N5CCCCC5)cc4n3CCOCCO)n2)cc1 | -16% | 0 | 9.2µM* | 23µM* | 1% | 0%
CC(C)(C)CC(C)(C)n1nnnc1N | 1% | 42 | 14% | 20% | 11% | ?
CN(CC(=O)Nc1ccccc1C(F)(F)F)C(=O)c1cc([N+](=O)[O-])ccc1N1CCOCC1 | 7% | -3 | -1% | 0% | 1% | 1%
CCN1CCc2c(sc(NC(=O)C3CCCCC3)c2C(=O)OC)C1 | 2% | -8 | ? | 26µM* | -13% | -6%
Cc1ccc2[nH]cc(CCNC(=O)C3CCCO3)c2c1 (stereo not drawn) | -7% | -17 | -10% | -10% | -1% | -2%
c1ccc(C(Cc2nc(-c3ccncc3)no2)c2ccccc2)cc1 | -7% | -29 | ? | 18µM* | -17% | 1%
Cc1cc(C)n(-c2cccc3cccnc23)n1 | · | -4 | -13% | -2% | 25% | 0%
C#CCn1c(S(=O)(=O)Cc2ccc(C)cc2)nc(-c2ccccc2)c1-c1ccccc1 | -8% | ? | ? | ? | ? | -22%

High-throughput results (PubChem BioAssay)
